According to PubChem BioAssay AID624246 (National Center for Advancing Translational Sciences (NCATS), 2012):
Screen size: about 370,000 compounds; about 100 (0.027%) were called active. Calls follow the shape of the dose curve; as a rule, active = well fitted inhibition curve with a large enough effect in the polarisation, with a control signal flat; inconclusive = small, poorly fitted or top-dose-only effect, or effect the other way, or a change in a side signal; inactive = no such curve, though single readings can be large or run the other way; the % refers to the polarisation. The list comes from a sample in which actives are over-represented; it also holds similar structures and randomly drawn compounds.

Molecular target: Transcriptional regulator ERG (Homo sapiens) (UniProt P11308)
Assay: qHTS for Small Molecule Inhibitors of the ERG Ets/DNA interaction; as to FP activity, negative = inhibition: % of control where 0% means no effect
Conditions: fluorescence polarization, His-ERG Ets domain / labelled DNA; series mostly up to 76.9 µM; FP activity, negative = inhibition: at the top concentration
Text: The Ets family of proteins is a family of ~30 conserved transcription factors defined by the presence of an ~85 amino acid domain referred to as the Ets domain, which mediates sequence-specific DNA binding to a core DNA element GGAA/T.The Ets family member ERG has been linked to several neoplasms. […] More extensive studies of the effects of over-expression of ERG in prostate cells have recently been carried out and have shown that over-expression of ERG results in increased invasion. […] We will carry out a high throughout screen to identify inhibitors of the interaction between ERG and DNA using a fluorescence polarization (FP) assay with a His-tagged ERG Ets domain and fluorescently-labeled DNA probes to develop small molecule inhibitors of this interaction as probes to test this hypothesis and lay the groundwork for the development of targeted therapies against ERG. NIH Molecular Libraries Probe Production Network [MLPCN] NIH Chemical Genomics Center [NCGC] Grant: NS066464 PI Name: John Bushweller, University of Virgina
1.5 ul of protein solution (1 uM ERG domain in 300mM KCl, 50mM Tris-HCl, 1mM EDTA, 1mM DTT, pH 7.5); 20 nl Control plate and compound library plate; 1.5 ul mixture of 5 nM Fluorescein-DNA and 100nM Texas-615-DNA solution in same buffer as above solution; measure fluorescence polarization sequentially for fluorescein (Excitation = 480 nm, Emission = 535s, 535p nm) and Texas red (Excitation = 555 nm, Emission = 632s, 632p nm).
Potency is read from the fitted curve at half-maximal effect.

Transcriptional regulator ERG (Homo sapiens), sequence (P11308 whole entry, looked up): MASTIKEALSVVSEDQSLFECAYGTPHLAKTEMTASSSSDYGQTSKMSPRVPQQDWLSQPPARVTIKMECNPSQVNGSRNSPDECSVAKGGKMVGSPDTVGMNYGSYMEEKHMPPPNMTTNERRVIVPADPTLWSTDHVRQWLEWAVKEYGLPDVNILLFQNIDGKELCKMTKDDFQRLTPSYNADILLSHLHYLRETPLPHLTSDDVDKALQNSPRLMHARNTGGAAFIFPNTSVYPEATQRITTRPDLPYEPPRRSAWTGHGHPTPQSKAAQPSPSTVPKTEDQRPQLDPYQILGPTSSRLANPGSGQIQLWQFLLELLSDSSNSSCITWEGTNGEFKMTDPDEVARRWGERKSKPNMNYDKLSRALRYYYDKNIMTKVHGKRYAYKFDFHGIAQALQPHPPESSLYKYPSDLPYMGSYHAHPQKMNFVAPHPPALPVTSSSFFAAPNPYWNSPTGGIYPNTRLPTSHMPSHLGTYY

FP activity, negative = inhibition, inactive:
O=C(NCc1ccc2c(c1)CCN2C(=O)c1ccccc1)Nc1cc(F)ccc1F -0.322%
Cc1ccc(OCCSc2nc(C)c(Cc3ccccc3)c(=O)[nH]2)cc1 1.16%
COc1ccc(CCNC(=O)c2ccc(-n3c(C)cc4c3CCCC4)cc2)cc1OC -3.33%
CCOc1ccccc1NC(=O)CN1CCN(S(=O)(=O)c2ccc(Br)cc2)CC1 2.57%
COc1ccc(NC(=O)CCCc2nnc3n(CCC(C)C)c(=O)c4sccc4n23)c(OC)c1 3.52%
O=C(CSc1nc(Nc2ccc(F)c(F)c2)c2ccccc2n1)c1ccc(Cl)cc1 3.88%
CCOC(=O)c1cccc(NC(=O)C(Cc2ccccc2)NS(=O)(=O)c2cccc3nsnc23)c1 (stereo not given) -2.33%
Cc1cc(C)c(-c2n[nH]c3c2C(c2ccccc2F)N(CCO)C3=O)c(O)c1 (stereo not given) -4.81%
Cc1nn2c(=O)cc(COC(=O)CNC(=O)c3ccc(F)cc3)nc2s1 -9.84%
CCCCc1nn2c(=O)cc(COC(=O)c3ccc(NC(=O)c4ccccc4C)cc3)nc2s1 -6.35%
Cc1oc(-c2ccccc2F)nc1CN1CCC(C(=O)NCCc2ccc(Cl)cc2)CC1 -1.13%
O=C1N(Cc2ccccc2)c2ccc(Cl)cc2C1(O)c1c[nH]c2ccccc12 (stereo not given) 0.882%
Cc1cc(C)nc(NS(=O)(=O)c2ccc(NC(=O)c3cc(=O)c4ccc(C)c(C)c4o3)cc2)n1 5.27%
Cc1nn(-c2ccc(N3CCCCC3)nn2)c(C)c1CCC(=O)NCc1ccccc1F -5.53%
CCC(=O)N1CCc2cc(Br)cc(S(=O)(=O)Nc3ccc(C)cc3C)c21 0.336%
CCOC(=O)c1[nH]c(C)c(CCC(=O)NCc2ccccc2C)c1C -3.1%
CCc1ccccc1NC(=O)c1sc2nc3c(cc2c1N)CN(Cc1ccccc1)CC3 2.85%
CCCCNC(=O)CSc1nc2cc3c(cc2c(=O)n1CCCCCC(=O)NCc1ccc2c(c1)OCO2)OCO3 -12.3%
Cc1ccc(C(=O)Nc2ccc3[nH]c(=O)c(=O)[nH]c3c2)cc1 10.2%
CCCN1CCc2nc(N3CCN(C)CC3)ncc2C1 1.55%
Cc1ccc(C(=O)CC2(O)C(=O)N(CCc3ccccc3)c3ccc(Br)cc32)cc1 (stereo not given) -0.549%
Cc1cc(O)c(C(c2ccccc2)N2CCN(c3ccccc3F)CC2)c(=O)n1Cc1ccco1 (stereo not given) -1.43%
CCOc1ccc(-c2nonc2NC(=O)c2oc3ccc(C)cc3c2C)cc1OCC 0.0958%
C/C(CC(=O)NC(C)(C)C)=N\NC(=O)c1ccco1 3.01%
CC(C)c1ccc(NC(=O)CN(C)S(=O)(=O)c2ccc3c(c2)c(=O)n(C)c(=O)n3C)cc1 2.26%
COc1ccc(CNC(=O)CC2Oc3ccc(C)cc3NC2=O)cc1 (stereo not given) 1.76%
Cc1nn2c(=O)cc(COC(=O)c3cccc(NC(=O)COc4ccccc4Cl)c3)nc2s1 8.49%
CCOc1ccccc1CNC(=O)c1ccc(-n2c(C)cc3c2CCC(C)C3)cc1 (stereo not given) 5.18%
COc1ccccc1NC(=O)CN1C(=O)c2ccccc2Sc2ccc(C(=O)N3CCCC3)cc21 -2.51%
COc1ccc(CCNC(=O)c2c3c(nc4ccccc24)C(=O)N(C2CCCCC2)C3)cc1OC 0.33%
Cc1ccc(N2CC(NC(=O)Cc3cccs3)CC2=O)cc1 (stereo not given) -1.63%
CCc1ccc(NS(=O)(=O)c2ccc3[nH]cc(C(=O)NCCc4cccc(C)c4)c(=O)c3c2)cc1 -8.63%
CCOC(=O)c1c(NC(=O)/C=C/c2ccc(OC)cc2)sc2c1CCC(C)C2 (stereo not given) 2.55%
Cc1ccccc1-c1nc2scc(CCNC(=O)C(=O)Nc3ccc(F)cc3F)n2n1 -7.04%
N#Cc1ccc(-c2cccs2)nc1SCc1ccc(Br)cc1 12.1%
Cc1ccc(-n2ncc(C(=O)N(C)Cc3ccccc3)c2-n2cccc2)cc1 -2.68%
CCOC(=O)c1ccc(CN(Cc2ccccc2)S(=O)(=O)c2ccc(Cl)cc2)cc1 0.277%
O=C(/C=C/c1ccccc1)Nc1cc(-c2nc3cc(Cl)ccc3o2)ccc1Cl 4.72%
COc1cccc(N=C2SC(C(=O)Nc3cccc(Cl)c3)CC(=O)N2C)c1 (stereo not given) -5.94%
CC1Cc2cc(S(=O)(=O)CCC(=O)Nc3ccc(F)c(Cl)c3)ccc2N1C(=O)C1CC1 (stereo not given) 0.16%
Cc1ccc2oc(=O)c3cnn(CC(=O)NCc4ccccc4Cl)c3c2c1 -1.05%
Cc1cccc(NC(=O)CSc2nnc(CNC(=O)c3cccc(C)c3)n2-c2ccccc2)c1 4.19%
CCCn1c(NCc2ccc(N(CC)CC)cc2)nc2ccccc21 -3.75%
COc1ccc(Cn2ccc3nc(C)c(C(=O)Nc4ccc(C)c(F)c4)cc3c2=O)cc1 -3.4%
CCOc1ccc(C(=O)/C=C/c2cn(CC(O)CN3CCCCCC3)c3ccccc23)cc1 (stereo not given) -4.97%
Cc1ccc(C)c(N2CCN(C(=O)Cn3ncc4c(=O)oc5ccc(C)cc5c43)CC2)c1 -2.21%
O=C(CN1CCN(Cc2ccc(Cl)cc2)C1=O)NCc1ccc(F)cc1 5.89%
CN(C(=O)c1ccc2c(c1)N(Cc1cccc(Cl)c1)C(=O)c1ccccc1S2=O)C1CCCCC1 (stereo not given) -4.59%
O=C(NCc1ccccc1)c1ccc2c(c1)nc1n2CCCCC1 -0.294%
CC(C)c1ccc(OCC(=O)N(Cc2ccc(N(C)C)cc2)C2CCS(=O)(=O)C2)cc1 (stereo not given) -0.0046%
CC1=C(C(=O)N2CCN(c3cccc(C(F)(F)F)c3)CC2)C2(CCCCC2)OC1=O 8.81%
COc1ccc(N2CCN(c3nc(-c4ccccc4F)nc4ccccc34)CC2)cc1 -3%
CCN(CCCNC(=O)c1cc(Nc2ccc(OC)cc2)nc2ccccc12)c1cccc(C)c1 11.4%
COc1ccc(CNC(=O)CS(=O)Cc2nc(-c3cccc(C)c3)oc2C)cc1 (stereo not given) 7.27%
Cc1ccc(-c2nnc(Nc3ccc(OCC(N)=O)cc3)c3ccccc23)cc1S(=O)(=O)NCC1CCCO1 (stereo not given) 7.84%
O=C(Nc1ccc2nc(SCCOc3ccccc3Cl)sc2c1)c1ccco1 -0.316%
Cc1ccc(CCNC(=O)C2CCN(c3nnc(-n4cccc4CNc4ccc(C)cc4)s3)CC2)cc1 0.384%
Cc1c(CNC2CCCCC2)c(C(=O)O)c(C)n1Cc1cccc(Cl)c1 -2.9%
CCOC(=O)c1ccc2c(c1)N(Cc1cccc(OC)c1)C(=O)c1ccccc1S2(=O)=O -4.86%
CCOc1cccc(C(=O)Nc2nnc(S(=O)(=O)N(C)c3ccc(C)cc3)s2)c1 0.655%
CCc1nc(-c2cc(S(=O)(=O)N3CCN(c4ccc(OC)cc4)CC3)ccc2OC)no1 -3.39%
Cc1ccc(CNC(=O)CSc2c3c(nc4cc(Cl)ccc24)CCCC3)cc1 -0.34%
CC(C)(C)c1ccc(C(=O)Nc2ccc3c(c2)CCCN3C(=O)c2cccs2)cc1 -9.6%
COc1ccc(C)cc1NC(=O)COCc1cc(-c2cccs2)on1 8%
Cc1ccc(C)c(Oc2c(C(F)(F)F)oc3c(CN4CCN(C)CC4)c(O)ccc3c2=O)c1 1.61%
COC(=O)c1scc(-c2ccccc2)c1S(=O)(=O)Nc1ccccc1 0.898%
CCC1=Nc2cc(C(=O)NCCCOC(C)C)ccc2Sc2ccc(C)cc21 -0.0425%
CCOC(=O)c1scc(-c2ccccc2)c1S(=O)(=O)Nc1ccccc1F 3.67%
Cc1ccc(C(=O)NCCSc2c(C)[nH]c3ccccc23)cc1C -6.47%
CCC(=O)N1CCc2cc(S(=O)(=O)NCCC(=O)Nc3cccc(C)c3C)ccc21 -8.47%
CC(C)c1ccc(NC(=O)C2CCN(c3nc(-c4ccc(C(C)C)cc4)no3)CC2)cc1 2.37%
CCc1ccc(CN(Cc2ccco2)C(=O)c2ccccc2Cl)cc1 1.74%
Cc1ccc(NC(=O)CSc2nc3ccccc3c3nc(CCn4cncc4C)nn23)cc1F -3.62%
Cc1c(NC(=O)Nc2ccc(F)c(Cl)c2)c(=O)n(-c2ccccc2)n1C -5.55%
O=C(CSc1n[nH]c(-c2ccccc2)n1)N1CCCCC1 8.6%
CCOc1cccc(CC(=O)N2CCc3c([nH]c4ccccc34)C2c2ccc(F)cc2)c1OCC (stereo not given) 1.73%
O=C(CNC(=O)c1ccco1)OCC(=O)c1ccccc1 -7.95%
COc1ccc(OC)c(NC(=O)CSC2=Nc3ccccc3C3=NC(CC(=O)NCc4ccc(F)cc4)C(=O)N23)c1 (stereo not given) 5.04%
Cc1ccc(C(=O)N2CCc3cc(CNC(=O)c4ccc(Br)cc4)ccc32)cc1 0.293%
O=C(/C=C/c1cn(CC(O)CN2CCc3ccccc32)c2ccccc12)c1ccc(Br)cc1 (stereo not given) -7.5%
CCOC(=O)c1ccccc1NC(=O)c1nn(-c2ccc(OC)c(Cl)c2)c(=O)c2c1c1ccccc1n2C -3.65%
Cc1ccc(NC(=O)CSc2nc3c(c(=O)[nH]2)CN(Cc2ccc4c(c2)OCO4)CC3)cc1C -1.58%
CC1CCN(C(=O)Cn2c(=O)n(-c3ccc(Cl)cc3)c(=O)c3c4c(sc32)CCC4)CC1 4.19%
Fc1ccccc1Oc1ncnc2c1oc1ccccc12 -0.355%
CCCn1c2ccccc2c2cnn(CC(=O)N3CCCC(C(=O)OCC)C3)c(=O)c21 (stereo not given) 1.31%
O=C1Cc2cc(S(=O)(=O)Nc3ccc(OC(F)(F)F)cc3)cc3c2N1CCC3 10%
CCc1ccc(C(=O)CC2(O)C(=O)N(CCc3ccccc3)c3ccc(Br)cc32)cc1 (stereo not given) -0.514%
CCOc1ccccc1NC(=O)CN1CCCN(Cc2cccc(Cl)c2)S1(=O)=O 4.01%
CCN1C(=O)c2ccccc2S(=O)c2ccc(C(=O)NCc3ccc(F)cc3)cc21 (stereo not given) -4.21%
CCOC(=O)c1cc2c(=O)n3ccccc3nc2n(CCCOC)c1=NC(=O)C(C)(C)Oc1ccc(Cl)cc1 -23.1%
O=C(NCCCO)C(=O)Nc1c2c(nn1-c1ccccc1)CSC2 6.72%
COc1ccc(Br)cc1C1CC(=O)Nc2c1c(C)nn2-c1nc(C)cc(C)n1 (stereo not given) -7.83%
CCN(CC)CCNC(=O)CN1N=C(c2ccc(OC)cc2)CCC1=O -3.32%

Potency, active:
COc1cccc2c1C(=O)c1c(O)c3c(c(O)c1C2=O)CC(O)(C(C)=NNC(=O)c1ccc(Cl)c(Cl)c1)CC3OC1CC(N)C(O)C(C)O1 (stereo not given) 2.51 µM
COc1ccc(-c2nc(CS(=O)CC(=O)NCc3ccccn3)c(C)o2)cc1 (stereo not given) 35.5 µM
